Compound activity: PubChem, National Center for Advancing Translational Sciences (NCATS)
Sm TGR inh: S. mansoni TGR enzyme inhibition. purified TGR, DTNB reduction, TNB absorbance 405 nm. Potency, µM (doses to about 114 µM), inactives show at the highest dose activity change, negative = inhibition, hits mostly inhibitors. 360,000 compounds, 3% hits. AID 485364; also: nearly all actives have a fitted effect of over 60% in size
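Kinetic colorimetric format: TGR-catalysed, NADPH-driven DTNB reduction monitored via TNB absorbance. Enzyme dispensed at 20 nM; compound exposure 15 min at room temperature before reaction start.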
FMDV antiviral: antivirals against foot and mouth disease virus; FMDV antiviral cell-based qHTS; 410,000 compounds, 1.2% hits; Potency, µM (titrated, usually from 57.9 µM), for the others: at the top dose activity change, negative = inhibition, most hits filed as inhibitors; calls by dose curve; tested in HEK293T cells; also: read-out not given here; nearly all actives have a fitted effect of over 45% in size
Marburg entry inh: Marburg virus entry inhibition; Marburg virus pseudotyped entry inhibition, cell reporter; Potency, µM (doses to about 37.8 µM), for inactives: at the top dose activity change, negative = inhibition, actives largely listed as inhibitors; 300,000 compounds, 1.8% hits; AID 540276; calls by dose curve; tested in HEK293 cells
RE007 growth inh: less growth of the S. pombe RE007 Vpr strain; S. pombe RE007 Vpr strain, BacTiter-Glo ATP luminescence, 24 h; Potency, µM (highest dose often 92.2 µM), inactives show at the highest dose activity change, negative = less growth, usual class: inhibitors; 360,000 compounds, 0.21% hits; AID 651644; active = well fitted falling curve with a large enough effect; inconclusive = small, poorly fitted or top-dose-only effect; inactive = no such curve, though single readings can be large or run the other way; also: nearly all actives have a fitted effect of over 50% in size
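Fission yeast RE007 carrying one integrated HIV-1 vpr copy, seeded at OD 0.01 in PMG+AL medium with 23 nL pinned compound. Grown 24 h at 30 degrees; viability read by BacTiter-Glo luminescence after 5 min.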
HCV inh: inhibitors of hepatitis C virus infection | Huh7.5.1 HCVcc-Cre infection, luciferase reporter, 44 h | Potency, µM (titrated, usually from 41.8 µM), inactives show at the top dose activity change, negative = inhibition, usual class: inhibitors | 340,000 compounds, 3.4% hits
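Seed cells (1,000/well) for 4 h; treat with compound and infect with HCVcc-Cre, moi about 0.5. Incubate 44 h, then detect luciferase activity.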
LASV entry inh: Lassa virus entry inhibition; Lassa virus pseudotype entry inhibition, cell reporter; Potency, µM (series often up to 37.9 µM), for the others: at the top dose activity change, negative = inhibition, most hits filed as inhibitors; 300,000 compounds, 1.2% hits; AID 540256; calls by dose curve; tested in HEK293 cells; also: nearly all actives have a fitted effect of over 50% in size
* hit, by the source's call; ? = inconclusive; · = not tested or not shown; [ ] = another dose, or the depositor's remark. The list is not random: actives were taken first. Their share in the collection is about 7.2%. Unless noted, calls follow the shape of the dose curve; as a rule, active = well fitted curve in the direction sought with a large enough effect; inconclusive = small, poorly fitted or top-dose-only effect, or another doubt; inactive = no such curve, though single readings can be large; an effect the other way counts as inactive or inconclusive. % is scaled to controls: 0 for no effect and ±100 for the full control effect; potency is read from the fitted curve at half-maximal effect.

SMILES	Sm TGR inh	FMDV antiviral	Marburg entry inh	RE007 growth inh	HCV inh	LASV entry inh
O=C1c2ccccc2C(=O)C1Cc1cccc2ccccc12	56µM*	37%	0%	-22%	20%	19%
CCOC(=O)c1ccccc1NC(=O)Cn1c(=O)n(CCC(=O)NCc2ccccc2OC)c(=O)c2ccccc21	-7%	-28%	?	·	·	4%[46.1 µM]
Nc1nc2ccc([N+](=O)[O-])cc2[nH]1	8%	-9%	·	·	-5%	·
CCN=c1scc(-c2cccs2)n1/N=C/c1cc(OC)ccc1O	-1%	-52%	?	-12%	5µM*	?
c1ccc(CN=C2NN=C(c3ccccc3)CS2)cc1	-17%	16%	?	-10%	?	-21%
CCOc1ccc(CNC(=O)c2nn(-c3ccc(OC)cc3)c(=O)c3c2c2ccccc2n3C)cc1	3%	-19%	18%[46.1 µM]	·	·	?
CCOc1ccc(CCNC(=O)CCc2c(C)nc3cc(-c4ccccc4OC)nn3c2C)cc1	?	0%	?	·	·	?
COc1ccccc1-c1cc(C(=O)N/N=C/c2ccc(C)s2)c2ccccc2n1	-8%	-14%	8.9µM*	-11%	?	7.1µM*
CNCCC(Oc1ccccc1OC)c1ccccc1 (stereo unspecified)	·	-19%	18µM*	-11%[18.4 µM]	?	?
CC(C)(C)N=C1NC(=NC(C)(C)C)c2ccccc21	2%	-13%	15µM*	-4%	?	?
O=C(NC(=S)Nc1ccc(N2CCCCC2)cc1)c1ccco1	16µM*	33%	?	-7%	·	76%[14.3 µM]
COc1cccc(-c2cc(C(F)(F)F)nc(NCCc3ccccc3)n2)c1	7%	16%	?	·	·	10%[46.1 µM]
COC(=O)CC1Oc2ccc(Cl)cc2-n2cc(-c3ccc(F)cc3)nc21 (stereo unspecified)	-2%	-1%	-14%[46.1 µM]	·	·	16%[46.1 µM]
CCCCCCN(C(=O)CCl)c1ccccc1	2.5µM*	20µM*	·	9%	5µM*	·
CCOCCCNS(=O)(=O)c1ccccc1	6%	1%	18%	-10%	-1%	3%
CCOc1cc2c(cc1/C=C1/NC(=O)N(CC(=O)OC)C1=O)OCO2	-3%	-30%	-11%[46.1 µM]	-12%	10µM*	-5%
COc1ccccc1C(OC(=O)c1cccs1)C(=O)NCc1ccco1 (stereo unspecified)	13µM*	-30%	-21%	4%	20%	?
Cc1sc2nc(CN(Cc3cccs3)C(=O)NC3CCCCC3)[nH]c(=O)c2c1C	-11%	-26%	?	-7%	11µM*	?
O=C(Nc1ccc(OCC(F)(F)C(F)F)cc1)c1ccncc1	9%	?	-28%[46.1 µM]	1%	?	?
O=C1Cc2cc(CCN3CCN(c4nsc5ccccc45)CC3)c(Cl)cc2N1	?	·	?	·	·	5.8µM*
CCOc1ccc(S(=O)(=O)N2c3ccccc3CC2C)cc1 (stereo unspecified)	-17%	-13%	?	-19%	8.9µM*	?
Cc1cccc(N(C)C(=O)CCS(=O)(=O)c2ccc3c(c2)oc(=O)n3C)c1	40µM*	-12%	·	·	·	24%[46.1 µM]
C/C(=N\OCC(=O)N/N=C/c1ccc(C)cc1O)c1cccs1	6%	11%	-19%	2%	10µM*	14%
Cc1ccc(CN(C(=O)COc2cccc(Cl)c2)c2ccccn2)o1	?	14%	?	·	·	-21%[46.1 µM]
O=C(O)Cc1ccc(O)c(O)c1	0.89µM*	-18%	?	-1%[18.4 µM]	-25%	17%
SMILES	Sm TGR inh	FMDV antiviral	Marburg entry inh	RE007 growth inh	HCV inh	LASV entry inh
COc1ccccc1CNC(=O)C1CCCN(C(=O)c2cnn(-c3ccc(F)cc3)c2-n2cccc2)C1 (stereo unspecified)	3%	-21%	·	·	·	-22%[46.1 µM]
COc1ccc(Nc2ccccc2N)cc1	-4%	-16%	?	0%	?	-12%
O=C(CCn1cncn1)NCC1Cc2cc(-c3ccsc3)cc(Cl)c2O1 (stereo unspecified)	·	3%	·	·	·	·
COC(=O)c1ccccc1NC(=O)Cn1c(=O)n(CCC(=O)NCc2ccccc2OC)c(=O)c2ccccc21	3%	-20%	30%[46.1 µM]	·	·	19%[46.1 µM]
Cc1ccc(Nc2c(-c3cccnc3)nc3ccc(Cl)cn23)cc1	6%	?	1%[46.1 µM]	·	·	-28%[46.1 µM]
Fc1ccc(Nc2ncncc2-c2ccoc2)cc1	·	-18%	·	·	·	·
CCOC(=O)C(Oc1ccc2c(-c3ccccc3)cc(=O)oc2c1C)c1ccccc1 (stereo unspecified)	0%	-11%	-8%	8%	?	?
COc1ccc(NC(=S)N2CCN(C(c3ccccc3)c3ccccc3)CC2)cc1OC	6%	-8%	?	·	-24%	-4%
O=C(Nc1cc(Cl)ncn1)c1ccccc1	·	30%	-13%[46.1 µM]	-13%	-12%	-16%
CC(C)CN1CC[C@@]2(CCCN(S(=O)(=O)c3ccccc3)C2)C1	·	-19%	·	·	·	·
O=C(C1CCN(c2nc3ccccc3[nH]2)CC1)N1CCN(c2cccc(Cl)c2)CC1	7%	?	·	·	·	?
COC(=O)c1ccc(C2C(C(=O)c3cc4ccccc4o3)=C(O)C(=O)N2CCN2CCOCC2)cc1 (stereo unspecified)	?	0%	·	-6%	9%	·
COc1cc2c(cc1O)[C@@H]1Cc3ccc(OC)c(O)c3CN1CC2	-16%	0%	·	0%	2.5µM*	·
CC(C)(C)c1cc(CN2CCN(CCO)CC2)cc(C(C)(C)C)c1O	2.5µM*	-2%	0%	10%	25%	-6%
Cc1cccc(NC(=O)CCc2ccc(C)o2)c1	35µM*	21%	-7%	-3%	-18%	15%
Cc1ccc(N2CCn3c2nc2c3c(=O)n(Cc3cccc(Cl)c3)c(=O)n2C)cc1C	-7%	4%	·	·	·	10%[46.1 µM]
CC1=C(O)C(=O)C=C2C1=CC=C1C2(C)CCC2(C)C3CC(C)(C(=O)O)CCC3(C)CCC12C (stereo unspecified)	·	-11%	2.8µM*	?	?	?
CC1Cc2ccccc2N1C(=O)CSc1nnc(-c2ccccc2Cl)o1 (stereo unspecified)	0%	-13%	6%[46.1 µM]	·	·	-6%[46.1 µM]
O=S(=O)(NC1CCCC1)OCC(Cl)(Cl)Cl	30%	24%	·	-6%	0.32µM*	·
CCOc1cc(CNCc2cc(OC)cc(OC)c2)ccc1OC	?	?	?	0%	0.56µM*	?
O=C(O)c1cccc(-n2sc3ccccc3c2=O)c1	?	9%	·	1%	-1%	·
COc1cc(/C=N/NC(=O)c2cc(-c3cccc(OC(C)C)c3)nc3ccccc23)ccc1O	·	-25%	3.5µM*	4%	?	3.5µM*
